Bioassay records as filed in PubChem BioAssay.
L major viab = inhibitors of Leishmania major promastigote growth; 200,000 tested, 9% active; Leishmania major promastigotes, resazurin fluorescence viability; inhibition, % at 10 µM; in the data active = inhibition above about 50%;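 note: promastigotes grown with compound for 44 hours at 28 °C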
WT yeast gro inh = growth inhibition of WT yeast, mitochondrial fusion screen | mitochondrial fusion phenotypic screen, WT strain | inhibition, % at 10 µM | 190,000 tested, 2.1% active; in the data active = inhibition above about 58%; tested in S. cerevisiae
CHOP inh = blocks CHOP induction under ER stress; inhibition, % at 10 µM; CHO-K1 CHOP-promoter luciferase, tunicamycin-induced, 15-18 h; 220,000 tested, 3.8% active;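 active = compounds that reduced the stress-induced luciferase reporter signal by more than about 70% of percent inhibition, limit read from the data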
RAM network inh = blocks the yeast RAM network. 190,000 tested, 1.8% active. S. cerevisiae dse1pr::URA3 reporter, 5-FOA growth OD615, 2 d; analog-sensitive cbk1-as2 kinase mutant strain. inhibition, % at 50 µM;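 active = inhibition above a set limit, 3 SD over mean compound inhibition, cut at about 8.4% in these data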;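 note: inhibition rescues growth on 5-FOA so higher OD means more RAM inhibition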
RAM efflux-def = restores 5-FOA growth of efflux-deficient yeast; shares compounds with RAM network inh; S. cerevisiae efflux-deficient reporter strain, 5-FOA growth OD615, 2 days; max inhibition, %; 1,200 tested, under 10 active; AID 1305; call rule not given here
Each line names hits and unclear results; the compound was inactive in the other large screens (follow-up assays come after a bar, where shown). A selection: hits, their analogues and other compounds. The true share with any hit is near 13%.

COCCNC(=O)CCSc1nc(-c2ccc(OC)cc2)cc(C(F)(F)F)n1	none
O=C(O)c1ccc(N2C(=O)CC(N3C(=O)/C(=C/c4ccc(Cl)cc4)SC3=S)C2=O)cc1 (stereo unspecified)	none (no result: L major viab, WT yeast gro inh, RAM network inh)
CCOc1cc(NC(=S)NCC2CCCO2)c(OCC)cc1NC(=O)c1cccc(F)c1 (stereo unspecified)	none
CC(C)Oc1cccc(C(=O)NC(=S)Nc2cccc(C(F)(F)F)c2)c1	RAM network inh 12 | RAM efflux-def inactive
N/C(=N\O)c1ccccc1N1CCCCC1	none
CCN(CC)CCN1c2ccccc2Sc2ccc3ccccc3c21	none (no result: L major viab, WT yeast gro inh, RAM network inh)
CCOC(=O)/C(=C/c1ccc(N2CCC(c3ccccc3)=N2)cc1)C(C)=O	WT yeast gro inh 78, RAM network inh 20 | RAM efflux-def inactive
CC(C)Cc1cc(C(=O)N2CCC(N3CCC(C(=O)NC4CC4)CC3)CC2)n[nH]1	none
COc1ccc(C(=O)/C=C/c2ccc(OC)c(COc3ccc(F)cc3)c2)cc1	RAM network inh 18 | RAM efflux-def inactive
CCCNS(=O)(=O)c1ccc(CCC(=O)Nc2cc(Cl)ccc2Oc2ccccc2)cc1	CHOP inh 90, RAM network inh 12 | RAM efflux-def inactive
COc1ccccc1NC(=O)c1ccc(S(=O)(=O)N2CCOCC2)cc1	none
COc1ccc(S(=O)(=O)N2CCOCC2)cc1NC(=O)c1ccccc1-c1ccc(C(F)(F)F)cc1	none
COc1cc2c(=O)n(Cc3ccco3)c(=O)n(CC(=O)c3ccc(Br)cc3)c2cc1OC	RAM network inh 12 | RAM efflux-def inactive
CCCCOC(=O)c1ccc(NC(=O)/C=C/c2cccs2)cc1	CHOP inh 75, RAM network inh 15 | RAM efflux-def inactive
CC(C)c1ccc(CNC(=O)CSCC(=O)Nc2ccc3ccccc3c2)cc1	CHOP inh 86, RAM network inh 13 | RAM efflux-def inactive
CCc1ccc(OCC(=O)NC(=S)Nc2ccc(C(=O)O)cc2)cc1	none (no result: L major viab, WT yeast gro inh, RAM network inh)
C=CCc1ccc(OCCOCCOc2cccc3ccc(C)nc23)c(OC)c1	none
Cc1ccc2oc(=O)c3cc(C(=O)N4CCN(C)CC4)sc3c2c1	none (no result: L major viab, WT yeast gro inh, RAM network inh)
CCC(C)[C@@H](CN(N=O)[C@@H](Cc1ccccc1)CN(C)N=O)N(CCc1ccccc1)N=O (stereo partly specified)	RAM network inh 30 | RAM efflux-def inactive
O=C(CSCc1ccccc1)Nc1cccc(C(=O)Nc2ccccc2C(=O)O)c1	RAM network inh 13 | RAM efflux-def inactive
COc1ccc(C2NC(=O)NC(C)=C2C(=O)Nc2cc(C)ccc2C)cc1OC (stereo unspecified)	RAM network inh 12 | RAM efflux-def inactive
O=C(c1cccc(Cl)c1)N1CCCC(c2ccc(Cl)cc2)=N1	WT yeast gro inh 78, RAM network inh 17 | RAM efflux-def inactive
c1ccc(CCNc2nc(-c3ccncc3)nc3ccccc23)cc1	none (no result: L major viab, WT yeast gro inh, RAM network inh)
C[C@H](NC(=O)c1nc[nH]c1C(=O)NCCCCCNC(=O)OC(C)(C)C)C(=O)OCc1ccccc1	none
c1ccc2c(c1)OCC(c1csc3ncnc(N4CCCC4)c13)O2 (stereo unspecified)	none
COc1ccc(C(Cl)=C(c2ccc(OC)cc2)c2ccc(OC)cc2)cc1	RAM network inh 13 | RAM efflux-def inactive
Cc1ccc(-c2cc(C(=O)Nc3c(C)n(C)n(-c4ccccc4)c3=O)[nH]n2)c(O)c1C	none (no result: L major viab, WT yeast gro inh, RAM network inh)
CCCCc1ccc(N=N/C(C(=O)Nc2ccccc2OC)=C(/C)O)cc1	RAM network inh 20 | RAM efflux-def inactive
Cc1ccccc1N1C(=O)CC1(C#N)c1ccc(OCc2ccccc2)cc1 (stereo unspecified)	RAM network inh 11 | RAM efflux-def inactive
CCOc1c(Cl)cc(/C=N/NC(N)=S)cc1OC	none
CCOc1cc(NC(=S)NCCOC)c(OCC)cc1NC(=O)c1ccco1	none
CCCCOc1cccc(C(=O)NC(=S)Nc2cccc(C(F)(F)F)c2)c1	RAM network inh 13 | RAM efflux-def inactive
CCc1cccc(N=c2c([N+](=O)[O-])nn(-c3ccc(Cl)cc3)n2O)c1	none
CCC(C)(C(=O)NC1CCCC1)N(C(=O)Cc1cccs1)c1c(C)n(C)n(-c2ccccc2)c1=O (stereo unspecified)	none
COc1ccc(-c2csc3nc(-c4ccccc4)oc(=O)c23)cc1OC	none
CCOC(=O)C(C)(C)Sc1nc2c(cnn2-c2ccc(Cl)cc2)c(=O)[nH]1	RAM network inh 14 | RAM efflux-def inactive
O=C(CC(Nc1ccccc1Cl)C(=O)OCC(=O)c1cccs1)c1ccccc1 (stereo unspecified)	RAM network inh 19 | RAM efflux-def inactive
CCc1ccccc1N1CCN(S(=O)(=O)c2cc(OC)ccc2OC)CC1	RAM network inh 13 | RAM efflux-def inactive
CSc1nc(Cl)c(Cc2ccc(OC(C)C)cc2)c(N2CCOCC2)n1	RAM network inh 12 | RAM efflux-def inactive
CC1=C[C@H]2OC(=O)[C@@H](C)[C@H]2C[C@@H]2[C@H]1C[C@@H](O)[C@@]2(C)O	none (no result: L major viab, WT yeast gro inh, RAM network inh)
COc1ccc(OC)c(/C=C/C(=O)c2ccc(Cl)cc2)c1	L major viab 100, RAM network inh 13 | RAM efflux-def inactive
CC(=O)NC1C(=O)N=C(SCC(=O)Nc2cccc(Cl)c2)NC1=O (stereo unspecified)	none
COc1cccc(/C=N/Nc2nnc3c(n2)[nH]c2ccccc23)c1OC	none (no result: L major viab, WT yeast gro inh, RAM network inh)
O=C(COC(=O)[C@H](Cc1ccccc1)NC(=O)c1cccs1)NC1CC1	none
COc1ccc(/C=C/C(=O)c2ccc(OC)cc2OC)c(OC)c1	RAM network inh 14 | RAM efflux-def inactive
CC(C(=O)OCc1nnc(-c2ccccc2)o1)N1C(=O)C2CCCCC2C1=O (stereo unspecified)	none
O=C(CSCc1ccc(Cl)cc1)Nc1cccc(C(=O)Nc2ccccc2C(=O)O)c1	RAM network inh 14 | RAM efflux-def inactive
Cc1cc(/C=C2\C(=N)N3N=CSC3=NC2=O)c(C)n1Cc1ccccc1	none (no result: L major viab, WT yeast gro inh, RAM network inh)
Cc1cc(-c2nnc(-c3cccc(Cl)c3)o2)no1	none (no result: L major viab, WT yeast gro inh, RAM network inh)
Cc1ccc(Nc2ncccc2C(N)=O)cc1[N+](=O)[O-]	none
Nc1cc2c(cc1C(=O)c1cccc(Br)c1)OCCO2	none
CCOC(=O)c1oc2ccc(Br)cc2c1CSc1nnc(C)s1	RAM network inh 17 | RAM efflux-def inactive
CCCCNC(=S)NC(C)(C)CO	none
CC(C)Oc1ccc(C(CC(=O)O)c2ccc(F)cc2)cc1 (stereo unspecified)	none (no result: L major viab, WT yeast gro inh, RAM network inh)
Cc1cccc(-c2noc(-c3ccc4c(c3)OCO4)n2)c1	none
CCC(C)(C)n1nnnc1C(c1cc(OC)ccc1OC)N1CCN(Cc2ccccc2)CC1 (stereo unspecified)	none
CCN(CC)S(=O)(=O)c1ccc(NC(=O)CCC2CCCCC2)cc1	RAM network inh 12 | RAM efflux-def inactive
COc1ccc(-c2ccc(-c3noc(-c4ccccc4)n3)c(OC)n2)cc1	RAM network inh 13 | RAM efflux-def inactive
O=c1[nH][nH]c(=O)n1-c1ccccc1	none
C/C(=N\Nc1nc2c(s1)CCCC2)c1ccc(Cl)cc1	WT yeast gro inh 72, RAM network inh 13 | RAM efflux-def inactive
CN(C)S(=O)(=O)c1cccc(NC(=O)COC(=O)/C=C/c2ccco2)c1	none
COc1ccccc1-c1noc(CCC(=O)Nc2cccc(C(F)(F)F)c2)n1	RAM network inh 23 | RAM efflux-def inactive
CCCOc1ccc(C(=O)CCC(=O)OCC(=O)Nc2ccc(Oc3ccccc3)cc2)cc1	none
